Hits are enriched below; roughly 11% of the tested compounds scored in any of these assays.
HCV inhibitor – inhibitors of hepatitis C virus infection; Huh7.5.1 HCVcc-Cre infection, luciferase reporter, 44 h; Potency, µM (series often up to 41.8 µM), for inactives: top-dose activity change, negative = inhibition, hits mostly inhibitors; hit rate 3.4% among 340,000; AID 651820
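Infectious HCV cell culture screen: compound-treated cells (1,000/well, pre-plated 4 h) are infected with HCVcc-Cre at roughly 0.5 moi and grown 44 h. Infection is quantified by luciferase signal after 15 min substrate incubation at room temperature.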
Pf growth 96h – P. falciparum growth inhibition at 96 hour, primary screen for plastid delayed-death inhibitors. hit rate 6.9% among 320,000. P. falciparum luciferase reporter growth, 96 h. Potency, µM (series often up to 28.7 µM), for inactives: at the top dose activity change, negative = inhibition, actives largely listed as inhibitors
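Parasite growth measured via integrated firefly luciferase reporter in P. falciparum. Infected erythrocytes at 2% hematocrit, 0.05% parasitemia final were treated 96 hours at 37 C under 5% CO2, and luminescence was read.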
AMA1 RON2 block – inhibitors of Plasmodium falciparum AMA1-RON2 interaction; hit rate 0.2% among 360,000; AlphaScreen AMA1-biotinylated RON2 peptide binding; Potency, µM (series often up to 58.2 µM), inactives show at the top dose activity change, negative = inhibition, most hits filed as inhibitors;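 note: 0% = vehicle wells and -100% = peptide control; nearly all actives have a fitted effect of over 45% in size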
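AMA1 (3D7) with his tag at 25 nM final met compounds first, then biotinylated RON2 peptide at 25 nM; detection used donor plus acceptor beads, 10 µg/mL apiece, read by AlphaScreen after 30 min at room temperature.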
Pf growth 48h – inhibits P. falciparum growth in the first generation, 48 h; P. falciparum luciferase growth in erythrocytes, 48 h; Potency, µM (titrated, usually from 28.7 µM), for the others: at the highest dose activity change, negative = inhibition, usual class: inhibitors; hit rate 5.9% among 310,000
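Compounds are pin-transferred into medium, infected erythrocytes (2% hematocrit, 0.1% parasitemia final) are added, and plates sit one parasite generation at 37 C in 5% CO2. Detection reagent is then added and luminescence measured.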
Active calls of the source: *; ? = inconclusive; nt = not tested or not shown. Calls come from the whole dose curve; as a rule, active = well fitted curve in the direction sought with a large enough effect; inconclusive = small, poorly fitted or top-dose-only effect, or another doubt; inactive = no such curve, though single readings can be large; an effect the other way counts as inactive or inconclusive. Unless noted, % is set by controls: 0 for no effect and ±100 for the full control effect; potency is the fitted concentration of half-maximal effect.

SMILES | HCV inhibitor | Pf growth 96h | AMA1 RON2 block | Pf growth 48h
Cc1ccc(C)c(S(=O)(=O)Nc2ccc(C(=O)NCCCN3CCOCC3)cc2)c1 | ? | ? | 4.4% | ?
Cc1ccc(-c2nc(SC(C)C(=O)N3CCCC3)n[nH]2)cc1 (centres undefined) | -0.2% | ? | 1.8% | -24.2%
COCCNC(=O)C1(C)CCCN(C(=O)c2ccc(C(F)(F)F)cc2)C1 (centres undefined) | nt | nt | 2.3% | nt
O=[N+]([O-])c1cccc(CN2CCN(Cc3ccc(Cl)cc3)CC2)c1 | 10µM* | 0.1% | ? | 12.1%
O=C(Nc1ccncc1)c1ccc(Cl)cc1 | 3.1% | ? | -4.1% | ?
CC1(C#CC[N+]2(C)CCCCC2)CCC2C(O1)c1ccccc1OC2(C)C (centres undefined) | -15.4% | 3.7µM* | -2.3% | 11.7µM*
Cc1cccc(OCc2nnc(SCC(=O)N(C(C)C)C(C)C)n2Cc2ccco2)c1C | 2.5% | ? | -2.7% | 11.7µM*
Cc1ccccc1-c1nc2sc3c(c2c(=O)n1N)CCCC3 | -4.9% | 4.65µM* | -0.5% | nt
CCc1ccc(/C(C)=N\Nc2ccc([N+](=O)[O-])cc2)cc1 | -16.1% | 4.15µM* | 5.0% | 31.2%
CCCCCC(=O)N1CCCCC1 | 5.4% | -20.5% | 8.9% | ?
CN1c2ccccc2-c2nc3ccccc3n2C1c1ccncc1 (centres undefined) | 1.9% | ? | 14.2% | ?
COc1ccc(CNCc2ccc(C(F)(F)F)cc2)cc1OC | ? | ? | -26.6% | 14.4%
CC(C)(C)CN1C(=O)C(=O)NC[C@@H]1CCCCN | 4.1% | nt | 4.7% | nt
C[C@H](CO)N1C[C@H](C)[C@H](CN(C)C(=O)CC2CC2)Oc2cc(Br)ccc2S1(=O)=O | nt | nt | 1.5% | nt
COc1ccc(CNc2ncc(-c3ccc(Br)cc3)n2C)cc1OC | ? | 13.1µM* | ? | ?
O=C(Nc1ccccc1N1CCCC1)c1ccc([N+](=O)[O-])o1 | ? | 4.15µM* | -18.4% | 9.28µM*
Cc1ccc(N2C(=O)CC(Nc3ccc(Cl)c(S(=O)(=O)N(C)C)c3)C2=O)c(C)c1 (centres undefined) | -1.1% | 8.2% | -1.6% | 0.0%
CCOC(=O)C(CCc1ccccc1)NC(C)C(=O)N1Cc2cc(OC)c(OC)cc2CC1C(=O)O (centres undefined) | nt | 12µM* | nt | ?
CCc1nc2ccc(C(=O)NCc3ccc4c(c3)OCO4)cn2c1N(CCC(C)C)CCN(C)C | nt | nt | 7.5% | nt
CC(C)(C)C1CCc2nc(NC(=O)Cc3cn4ccsc4n3)sc2C1 (centres undefined) | 22.4µM* | nt | -13.0% | -12.2%
Cc1ncc(N=Nc2ccc(F)cc2)c(-c2ccc(Cl)cc2)n1 | 9.2% | 21.0% | -7.3% | ?
Cc1[nH]c(C)c(S(=O)(=O)N2CCN(c3ccccc3F)CC2)c1C(=O)N1CCCCC1 | 34.3% | -0.9% | -2.3% | ?
O=C(COc1ccc2c(-c3ccccc3)cc(=O)oc2c1)Nc1ccc(CCO)cc1 | 7.08µM* | 29.9% | -4.5% | 29.5%
Oc1ccc(C[C@@H]2CNCCN2CCC23CC4CC(CC(C4)C2)C3)cc1 | ? | 2.08µM* | -0.3% | 10.4µM*
Cc1ccccc1SCC(=O)OCC(=O)N(C)c1c(N)n(Cc2ccccc2)c(=O)[nH]c1=O | 0.7% | ? | -18.4% | 33.9%
SMILES | HCV inhibitor | Pf growth 96h | AMA1 RON2 block | Pf growth 48h
Cc1ccc(S(=O)(=O)NCC(=O)NCc2ccncc2)cc1 | 2.4% | 1.5% | -5.1% | 23.2%
Cc1ccc(NC(=O)Cc2ccccc2F)cc1S(=O)(=O)N1CCCCCC1 | 11.2µM* | ? | 4.8% | ?
CC(=O)N1CCN(S(=O)(=O)c2cccc(C(=O)N(Cc3ccccc3)c3cccc(C)c3)c2)CC1 | -5.6% | 8.28µM* | -8.7% | ?
CCOc1ccc(N(CC(=O)N2CCN(c3ccc(F)cc3)CC2)S(=O)(=O)c2c(C)noc2C)cc1 | ? | ? | -6.2% | 10.4µM*
CC(C)Cc1ccc(C(C)C(N)=NCCc2ccccc2)cc1 (centres undefined) | ? | ? | -10.4% | ?
CC1=C(C(=O)Nc2ccccc2C(=O)NCCCOC(C)C)SCCO1 | -5.1% | 4.15µM* | 8.4% | 0.5%
O=C(CCCCN1CCCCC1)c1ccccc1 | -14.4% | nt | 0.6% | nt
COc1cc(OC)c2c(-c3ccccc3)cc(=O)oc2c1C(CCN1CCCCC1)c1ccc(N(C)C)cc1 (centres undefined) | -8.9% | ? | 25.1µM* | 10.4µM*
O=C1c2ccccc2-c2cccnc21 | -3.4% | 23.4% | 1.7% | nt
CCCCOC(=O)Cn1c(=O)c2c(nc3n2CCCCN3c2ccc(C)cc2)n(C)c1=O | ? | -2.4% | -5.0% | 7.38µM*
CCN1N=C(c2ccccc2)Cn2c1nc1ccccc12 | ? | 6.57µM* | 128.0% | nt
